Where “and” joins values, the source holds several entries; their conditions need not be identical. Identical values can stand only once. Hit rate of the full screen: of about 5,500 compounds, about 2,000 (36%) were called active. Not shown: some 18% with an inconclusive outcome. Rule as the data show it: active = normalized growth mostly below about 0.91 (no sharp cut-off); inconclusive = no clear call, values can overlap the other calls; inactive = mostly above about 0.92. This is one part of the list.
Test: chemical genetic growth profiling, strain panel (AID 1159580);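 also: tested at 20 µM; growth read once vehicle control cultures reached saturation at 30 °C; 1 = growth at the plate median or of vehicle wells; lower values mean less growth of the strain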
Conditions: S. cerevisiae deletion strains, growth OD
[1] = locus YAL013W, strain DEP1, active compounds read low
[2] = locus YAL040C, strain CLN3, active compounds read low
[3] = locus YCL061C, strain MRC1 (second series), active compounds read low
[4] = locus YDR363W, strain ESC2, active compounds read low
[5] = locus YER002W, strain NOP16, active compounds read low
[6] = locus YNL128W, strain TEP1, active compounds read low
[7] = locus YNL153C, strain GIM3, active compounds read low
[8] = locus YNL175C, strain NOP13, active compounds read low
[9] = locus YNL197C, strain WHI3, active compounds read low
[10] = locus YNL224C, strain SQS1, active compounds read low
[11] = locus YOR083W, strain WHI5 (second series), active compounds read low
[12] = locus YMR307W, strain GAS1, active compounds read low
[13] = locus YDR150W, strain NUM1, active compounds read low
[14] = locus YJR075W, strain HOC1, active compounds read low

Measured: normalized growth

CCC(CO)NC(=O)C1C=C2c3cccc4[nH]cc(c34)CC2N(C)C1 (configuration not stated)
inactive: [1] 0.986 | [2] 0.999 | [3] 1 | [4] 0.991 | [5] 0.99 | locus YGR078C, strain PAC10, active compounds read low 0.977 | [6] 0.997 | [7] 1.02 | [8] 0.996 | [9] 0.978 | [10] 0.995 | [11] 0.996

O=C1CCC(c2ccc(-n3ccnc3)cc2)=NN1
inactive: [1] 0.984 | [2] 0.943 | [3] 1 | [4] 1 | [5] 1.01 | locus YMR263W, strain SAP30, active compounds read low 1 | [12] 1.05 | [8] 0.987 | [9] 0.979 | [10] 0.994 | [11] 0.994

N[C@@H](COP(=O)(O)O)C(=O)O
inactive: [2] 0.991 | [3] 0.989 | [13] 1.01 | [4] 1.01 | [5] 1 | [14] 0.984 | [8] 1.01 | [9] 0.984 | [10] 0.992 | locus YNL322C, strain KRE1, active compounds read low 1.01 | [11] 1.01 | locus YPL055C, strain LGE1, active compounds read low 1.01 | locus YPL241C, strain CIN2, active compounds read low 0.997

COc1cc(=O)n(C)c2c(OCC(O)C(C)(C)O)cccc12 (configuration not stated)
inactive: [1] 1.03 | [2] 0.99 | [3] 1.01 | [4] 1.01 | [5] 0.999 | [14] 1.01 | [6] 0.99 | [8] 1 | [9] 1.02 | [10] 1.01 | [11] 1.02

Cc1[nH]ccc2c1[nH]c1cc(=O)ccc12
inactive: [1] 1.02 | locus YAL021C, strain ccr4, active compounds read low 0.989 | locus YAL026C, strain drs2, active compounds read low 1.01 | locus YAL030W, strain snc1, active compounds read low 0.995 | locus YBL061C, strain skt5, active compounds read low 0.993 | locus YBR009C, strain hhf1, active compounds read low 1.01 | locus YBR021W, strain FUR4, active compounds read low 1.03 | locus YBR023C, strain chs3, active compounds read low 1 | locus YBR171W, strain sec66, active compounds read low 0.999 | locus YBR229C, strain ROT2, active compounds read low 1.01 | locus YBR231C, strain swc5, active compounds read low 0.975 | locus YBR279W, strain paf1, active compounds read low 1.01 | locus YCL011C, strain gbp2, active compounds read low 1 | locus YCL016C, strain dcc1, active compounds read low 1 | locus YCL029C, strain bik1, active compounds read low 0.986 | locus YCL061C, strain MRC1, active compounds read low 1 | locus YCL069W, strain vba3, active compounds read low 0.995 | locus YCR088W, strain abp1, active compounds read low 0.998 | locus YDL005C, strain med2, active compounds read low 0.996 | locus YDL035C, strain GPR1, active compounds read low 1.03 | locus YDL040C, strain nat1, active compounds read low 0.993 | locus YDL074C, strain BRE1, active compounds read low 1.04 | locus YDL101C, strain DUN1, active compounds read low 1.01 | locus YDL185W, strain tfp1, active compounds read low 0.996 | locus YDL192W, strain arf1, active compounds read low 0.991 | locus YDR001C, strain nth1, active compounds read low 1.01 | locus YDR069C, strain doa4, active compounds read low 1.01 | locus YDR101C, strain arx1, active compounds read low 0.985 | locus YDR137W, strain rgp1, active compounds read low 1 | [13] 1 | locus YDR159W, strain sac3, active compounds read low 0.978 | locus YDR162C, strain NBP2, active compounds read low 1.03 | locus YDR195W, strain ref2 0.996 | locus YDR297W, strain sur2, active compounds read low 1 | locus YDR318W, strain mcm21, active compounds read low 0.993 | locus YDR334W, strain swr1, active compounds read low 1 | locus YDR335W, strain msn5, active compounds read low 0.995 | locus YDR388W, active compounds read low 0.988 | locus YDR392W, strain spt3, active compounds read low 0.96 | locus YDR502C, strain sam2, active compounds read low 0.992 | locus YEL003W, strain gim4, active compounds read low 0.997 | locus YEL037C, strain rad23, active compounds read low 0.993 | locus YEL061C, strain CIN8 (second series), active compounds read low 0.989 | locus YEL061C, strain CIN8, active compounds read low 1.01 | locus YER015W, strain faa2, active compounds read low 1 | locus YER016W, strain bim1, active compounds read low 0.997 | locus YER110C, active compounds read low 0.98 | locus YER111C, strain swi4, active compounds read low 0.989 | locus YER155C, strain BEM2 (second series), active compounds read low 0.973 | locus YER155C, strain BEM2, active compounds read low 1.02 | locus YER167W, strain BCK2, active compounds read low 1.03 | locus YFR010W, strain ubp6, active compounds read low 0.995 | locus YGL078C, strain dbp3, active compounds read low 0.992 | locus YGL086W, strain mad1, active compounds read low 1.01 | locus YGL167C, strain pmr1, active compounds read low 0.993 | locus YGL173C, strain kem1, active compounds read low 1 | locus YGL227W, strain vid30, active compounds read low 0.995 | locus YGL240W, strain doc1, active compounds read low 0.995 | locus YGL248W, strain PDE1, active compounds read low 1.02 | locus YGL253W, strain hxk2, active compounds read low 1 | locus YGR135W, strain pre9, active compounds read low 0.999 | locus YGR252W, strain gcn5, active compounds read low 1.01 | locus YHR013C, strain ard1, active compounds read low 1 | locus YHR027C, strain rpn1, active compounds read low 1 | locus YHR030C, strain SLT2, active compounds read low 1.01 and 0.992 | locus YHR079C, strain IRE1 (second series), active compounds read low 0.991 | locus YHR079C, strain IRE1, active compounds read low 0.989 | locus YHR094C, strain hxt1, active compounds read low 0.986 | locus YHR129C, strain ARP1, active compounds read low 1.03 | locus YHR142W, strain chs7, active compounds read low 1 | locus YHR200W, strain rpn10, active compounds read low 0.993 | locus YIL066C, strain RNR3, active compounds read low 1.04 | locus YIL073C, strain SPO22, active compounds read low 1.02 | locus YIL125W, strain kgd1, active compounds read low 0.993 | locus YIR030C, strain dcg1, active compounds read low 0.991 | locus YJL092W, strain hpr5, active compounds read low 0.999 | locus YJL095W, strain BCK1 (second series), active compounds read low 0.995 | locus YJL095W, strain BCK1, active compounds read low 1.01 and 1.02 | locus YJL115W, strain asf1, active compounds read low 0.994 | locus YJL129C, strain trk1, active compounds read low 1 | locus YJL134W, strain LCB3, active compounds read low 1 | locus YJL154C, strain vps35, active compounds read low 0.997 | locus YJL164C, strain tpk1, active compounds read low 0.996 | locus YJL166W, strain qcr8, active compounds read low 0.995 | locus YJL168C, strain set2, active compounds read low 0.986 | locus YJL187C, strain SWE1 (second series), active compounds read low 1.02 | locus YJL187C, strain SWE1, active compounds read low 0.996 | locus YJR043C, strain POL32, active compounds read low 1.04 | locus YJR066W, strain TOR1, active compounds read low 0.947 | [14] 1.02 | locus YKL009W, strain mrt4, active compounds read low 0.995 | locus YKL068W, active compounds read low 0.997 | locus YKL085W, strain MDH1 (second series), active compounds read low 1.01 | locus YKL085W, strain MDH1, active compounds read low 1.01 | locus YKL160W, strain elf1, active compounds read low 1 | locus YKL190W, strain CNB1, active compounds read low 0.987 | locus YKR001C, strain vps1, active compounds read low 0.987 | locus YKR026C, strain gcn3, active compounds read low 1 | locus YKR091W, strain srl3, active compounds read low 0.992 | locus YLL001W, strain dnm1, active compounds read low 0.994 | locus YLL026W, active compounds read low 1 | locus YLL041C, strain sdh2, active compounds read low 0.999 | locus YLR027C, strain aat2, active compounds read low 0.998 | locus YLR039C, strain RIC1, active compounds read low 1.06 | locus YLR058C, strain SHM2, active compounds read low 1.01 | locus YLR102C, strain apc9, active compounds read low 0.993 | locus YLR113W, strain HOG1, active compounds read low 1.02 | locus YLR221C, strain rsa3, active compounds read low 1.01 | locus YLR258W, strain gsy2, active compounds read low 0.995 | locus YLR262C, strain YPT6 (second series), active compounds read low 0.998 | locus YLR262C, strain YPT6, active compounds read low 1.09 | locus YLR268W, strain sec22, active compounds read low 0.984 | locus YLR320W, strain mms22, active compounds read low 0.999 | locus YLR330W, strain CHS5, active compounds read low 1 | locus YLR342W, strain FKS1 (second series), active compounds read low 1.03 | locus YLR342W, strain FKS1, active compounds read low 0.994 | locus YLR357W, strain rsc2, active compounds read low 0.99 | locus YLR370C, strain arc18, active compounds read low 1 | locus YLR371W, strain rom2, active compounds read low 0.983 | locus YLR384C, strain iki3, active compounds read low 0.999 | locus YLR418C, strain cdc73, active compounds read low 0.997 | locus YML016C, strain PPZ1, active compounds read low 1.01 | locus YML032C, strain rad52, active compounds read low 0.999 | locus YML120C, strain ndi1, active compounds read low 0.992 | locus YML124C, strain tub3, active compounds read low 1 | locus YMR058W, strain fet3, active compounds read low 1 | locus YMR078C, strain ctf18, active compounds read low 0.985 | locus YMR125W, strain sto1, active compounds read low 0.986 | locus YMR129W, active compounds read low 0.995 | locus YMR205C, strain PFK2, active compounds read low 0.983 | locus YMR223W, strain ubp8, active compounds read low 1.01 | locus YMR231W, strain pep5, active compounds read low 0.999 | [12] 1.09 | locus YNL067W, strain RPL9B, active compounds read low 1 | locus YNL071W, strain lat1, active compounds read low 1 | [6] 1.02 | [7] 1 | locus YNL183C, strain NPR1, active compounds read low 0.97 | locus YNL209W, strain ssb2, active compounds read low 1 | locus YNL233W, strain BNI4, active compounds read low 1.01 | locus YNL248C, strain rpa49, active compounds read low 0.995 | locus YNL250W, strain rad50, active compounds read low 1.01 | locus YNL271C, strain bni1, active compounds read low 0.988 | locus YNL298W, strain CLA4, active compounds read low 1.02 | locus YNL307C, strain MCK1, active compounds read low 0.988 | locus YNL322C, strain KRE1 (second series), active compounds read low 0.997 | locus YNR049C, strain mso1, active compounds read low 1 | locus YNR052C, strain pop2, active compounds read low 1 | locus YOL012C, strain htz1 0.948 | locus YOL147C, strain pex11, active compounds read low 0.986 | locus YOR001W, strain rrp6, active compounds read low 0.999 | locus YOR061W, strain CKA2, active compounds read low 1.01 | locus YOR069W, strain VPS5, active compounds read low 1.01 | locus YOR070C, strain gyp1, active compounds read low 0.998 | locus YOR080W, strain dia2, active compounds read low 0.996 | locus YOR083W, strain WHI5, active compounds read low 0.993 | locus YOR106W, strain vam3, active compounds read low 1 | locus YOR136W, strain idh2, active compounds read low 0.991 | locus YOR144C, strain elg1, active compounds read low 0.983 | locus YOR184W, strain ser1, active compounds read low 1 | locus YOR231W, strain MKK1, active compounds read low 1.01 | locus YOR265W, strain rbl2, active compounds read low 0.996 | locus YOR270C, strain vph1, active compounds read low 1.01 | locus YOR290C, strain snf2, active compounds read low 0.989 | locus YOR316C, strain cot1, active compounds read low 0.991 | locus YPL051W, strain arl3, active compounds read low 1 | locus YPL078C, strain atp4, active compounds read low 1.01 | locus YPL106C, strain sse1, active compounds read low 0.987 | locus YPL240C, strain hsp82, active compounds read low 0.99 | locus YPL256C, strain CLN2, active compounds read low 1.03 | locus YPR119W, strain clb2, active compounds read low 0.987 | locus YPR141C, strain kar3, active compounds read low 0.994 | locus YPR163C, strain tif3, active compounds read low 0.986 | locus YPR167C, strain met16, active compounds read low 0.996 | strain wtn01, active compounds read low 0.984

From PubChem BioAssay AID1159580 (chemical genetic matrix, 2015)
